HEK293 tox: qHTS of GLP-1 Receptor Inverse Agonists: Cytotox Screen; HEK293 cAMP-luciferase reporter cells, luminescence, 24 h; Potency, µM (titrated, usually from 38.3 µM), without a hit: top-dose activity change, negative = inhibition, hits mostly inhibitors; hit rate 0.13% among 410,000; AID 624418, 2012;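 also: loss of luciferase light is scored as toxicity; % is scaled to controls: 0 for no effect and ±100 for the full control effect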
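Compound-treated cells are incubated 24 hr at 37 deg C under 5% CO2 after a 12 hour attachment period, then luciferase detection reagent is added and luminescence is measured following 12 min at room temperature; lowered signal indicates toxicity.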
GLP-1R agonist: qHTS of GLP-1 Receptor Agonists; HEK293 GLP-1R CRE-luciferase, luminescence, 4-6 h; cells express a hypersensitive GLP-1R form; AID 624172, 2012; hit rate 0.007% among 380,000; Potency, µM (series often up to 45.6 µM), inactives show at the top dose activation, actives largely listed as activators; also: % of control where 0% means no effect
PTHR1 agonist: qHTS for PTHR1 Agonists: Primary Screen. HEK293 GP2 PTHR1 cells, GloSensor cAMP luminescence, 1 h. AID 743266, 2014. Potency, µM (highest dose often 115 µM), for the others: at the highest dose activation, most hits filed as activators. hit rate 0.075% among 410,000; also: nearly all actives have a fitted effect of over 55% in size
Target sequence (Q03431 whole entry, looked up): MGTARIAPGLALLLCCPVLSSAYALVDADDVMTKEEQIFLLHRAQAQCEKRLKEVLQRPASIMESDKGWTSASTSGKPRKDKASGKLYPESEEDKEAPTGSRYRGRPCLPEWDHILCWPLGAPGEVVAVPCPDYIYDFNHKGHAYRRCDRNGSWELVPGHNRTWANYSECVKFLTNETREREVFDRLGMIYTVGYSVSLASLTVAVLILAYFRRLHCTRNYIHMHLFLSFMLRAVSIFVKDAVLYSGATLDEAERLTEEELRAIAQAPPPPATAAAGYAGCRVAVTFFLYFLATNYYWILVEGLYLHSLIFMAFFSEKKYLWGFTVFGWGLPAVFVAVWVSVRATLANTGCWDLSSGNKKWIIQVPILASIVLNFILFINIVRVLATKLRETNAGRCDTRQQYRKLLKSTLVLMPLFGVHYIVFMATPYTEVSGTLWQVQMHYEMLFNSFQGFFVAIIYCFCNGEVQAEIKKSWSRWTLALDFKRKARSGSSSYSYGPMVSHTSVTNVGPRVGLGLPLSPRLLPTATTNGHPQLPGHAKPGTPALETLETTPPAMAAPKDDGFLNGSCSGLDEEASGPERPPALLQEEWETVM
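HEK-293-derived GP2 cells expressing PTHR1 and a GloSensor cAMP reporter, 3,000/well, plated overnight, given luciferin plus IBMX (each 0.5 mM as added) for 1 h at 37 °C, then compound for 1 h at 37 °C. Luminescence was read after 15 min at room temperature.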
RGS4 inh: Inhibitors of Regulator of G Protein Signaling (RGS) 4: qHTS. hit rate 0.039% among 390,000. Regulator of G-protein signaling 4 (Homo sapiens), P49798. AID 504845, 2011. Potency, µM (titrated, usually from 114 µM), for inactives: at the highest dose activity change, negative = inhibition, usual class: inhibitors. Transcreener GDP fluorescence polarization, RGS4-accelerated GTP hydrolysis; also: % is scaled to controls: 0 for no effect and ±100 for the full control effect; nearly all actives have a fitted effect of over 75% in size
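MLSMR compounds (23 nl, pin-transferred) preincubated 10 min at room temperature with a 500nM (2x) first reagent, then RGS4 at 900nM (2x) plus Transcreener GDP mix added; fluorescence polarization (620/688 nm) read before and after 90 min at 30 °C.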
GLP1R inv ag: qHTS of GLP-1 Receptor Inverse Agonists (Inhibition Mode). HEK293 GLP-1R CRE-luciferase, luminescence, 24 h; GLP-1R form is constitutively active. Potency, µM (doses to about 38.3 µM), inactives show top-dose activity change, negative = inhibition, most hits filed as inhibitors. hit rate 1.6% among 410,000; also: % is scaled to controls: 0 for no effect and ±100 for the full control effect; nearly all actives have a fitted effect of over 55% in size
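Luminescence readout: a drop in cAMP-driven luciferase signal flags inverse agonism at a constitutively active GLP-1R stably expressed in HEK293. Compound exposure lasted 24 hr at 37 deg C, 5% CO2.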
* = called active by the depositor; i = inactive; ? = inconclusive; nt = not tested or not shown; [ ] = another dose, or the depositor's remark. An excerpt weighted towards active compounds, which were near 1.7% of everything screened. Calls follow the shape of the dose curve; as a rule, active = well fitted curve in the direction sought with a large enough effect; inconclusive = small, poorly fitted or top-dose-only effect, or another doubt; inactive = no such curve, though single readings can be large; an effect the other way counts as inactive or inconclusive. Potency is read from the fitted curve at half-maximal effect.

SMILES	HEK293 tox	GLP-1R agonist	PTHR1 agonist	RGS4 inh	GLP1R inv ag
Cc1cccc(N2CCN(C(=O)C3CCN(C(=O)c4cc5sccc5n4C)CC3)CC2)c1C	2.6%	nt	-93.6%	-2.8%	?
COc1cccc2c1C1COC3C4CC(C(=O)O)C(C(C2)N13)N4C (stereo not given)	?	-6.5%	i	-41.8%	3.98µM*
Cc1ccc(C)c(S(=O)(=O)NCc2ccc(C(=O)N3CCC(Cc4ccccc4)CC3)cc2)c1	-27.5%	4.3%	i	8.9%	10µM*
CCn1cc(CCCC(=O)NCc2cccc(OC)c2)c2ccccc21	-1.7%	13.9%	i	1.6%	10µM*
O=C1NN=C(c2ccc(Cl)cc2)CC1c1cccc(Cl)c1 (stereo not given)	0.7%	7.5%	-2.1%	-15.9%	?
CCOC(=O)CC1CCCCN1C(=O)CCCn1nnnc1CN1CCC(C)CC1 (stereo not given)	1.3%	6.1%	1.2%	0.2%	8.2%
CC1CC(C)CN(S(=O)(=O)c2ccc(C(C)(C)C)cc2)C1 (stereo not given)	3.7%	7.7%	-37.6%	31.8%	2µM*
O=C(NC12CC3CC(CC(C3)C1)C2)N1CCN(c2nc(-c3ccccc3)cs2)CC1	1.2%	-9.6%	-27.9%[57.5 µM]	-33.6%	3.16µM*
Cc1csc2nc(COC(=O)c3ccc(NC(=O)c4ccccc4Br)cc3)cc(=O)n12	0.4%	nt	-11.0%	11.2%	?
CCCc1nc2ccc(Cl)cn2c1Cc1ccccc1	-6.3%	0.6%	-69.5%	nt	6.0%
CCc1ccc(OCC(=O)NC2CCCCC2)c(Br)c1	12.5%	16.5%	-29.7%	-11.4%	?
CCCS(=O)(=O)c1nc(S(=O)(=O)c2ccc(C)cc2)c(N2CCCC(C)C2)s1 (stereo not given)	-4.0%	0.3%	-19.6%	-6.1%[56.9 µM]	12.6µM*
COc1cc(C(CC(=O)Nc2ccc(F)cc2F)N2Cc3ccccc3C2=O)cc(OC)c1OC (stereo not given)	13.3%	19.7%	-21.7%	-6.4%	33.2%
O=C(OC1CCCCC1)c1ccc(NC(=O)C2CCCCC2)cc1	-16.3%	6.7%	-14.7%	-26.6%	2.51µM*
Cc1ccsc1CNCc1cc(Cl)ccc1O	-0.5%	9.7%	-7.0%	24.4%	7.0%
O=C(NCc1cccnc1)/C(=C\c1ccc(-c2cccc(Cl)c2)o1)S(=O)(=O)c1ccccc1	?	-24.1%	-42.8%	?	2µM*
CCc1ccc(-c2nc(SCC(=O)NC3CC3)n[nH]2)cc1	7.8%	19.4%	-18.8%	-1.6%	-4.7%
COc1ccc(O)c(C2Nc3ccccc3-n3c(-c4ccccc4)c4c(=O)n(C)c(=O)n(C)c4c32)c1 (stereo not given)	21.3%	nt	-29.7%	-2.8%	3.3%
N#CC(=C1NC(=O)c2ccccc21)c1nc2ccccc2n1CCO	-24.9%	12.8%	i	nt	10µM*
COC(=O)C1=CN(c2ccc(F)cc2)C=C(C(=O)OC)C1c1cccc([N+](=O)[O-])c1	4.7%	12.7%	-32.2%	8.6%	5.62µM*
CCN(C(=O)c1cc(S(=O)(=O)N2CCc3ccccc32)cn1C)c1cccc(C)c1	2.4%	nt	-21.8%	-19.7%	-30.9%
COc1ccccc1NC(=O)c1c(Nc2ccccc2C)sc(C(=O)Nc2cccc(Cl)c2)c1N	?	-18.8%	-7.9%	9.6%	4.47µM*
O=C(NCc1cccc(Cl)c1)c1ccc(NC(=O)N2CCSc3ccccc32)cc1	-9.5%	nt	-24.9%	-35.7%	-25.3%
C=CCOC(=O)C(C#N)c1nc2ccccc2nc1N1CCN(c2ccccc2OCC)CC1 (stereo not given)	3.0%	-1.0%	-24.1%	-12.7%	?
O=C(CSc1nc(-c2ccccc2)c(-c2ccccc2)o1)N1CCCCC1	1.8%	-0.5%	-31.2%	nt	11.2µM*
SMILES	HEK293 tox	GLP-1R agonist	PTHR1 agonist	RGS4 inh	GLP1R inv ag
C[C@H]1CN([C@@H](C)CO)S(=O)(=O)c2ccc(C#Cc3cccnc3)cc2O[C@@H]1CN(C)C(=O)Nc1ccc2c(c1)OCO2	0.3%	-5.2%	-26.0%	nt	40.3%
O=C(CCCN1C(=O)/C(=C/c2ccccc2Cl)SC1=S)N1CCCC1	?	-7.4%	-24.2%	-38.5%	10µM*
COc1ccccc1NC(=O)Nc1ccc(C(=O)N2CCCCC2)cc1	-13.7%	8.5%	-5.9%	-9.0%	8.91µM*
CC(C)(C)c1ccc(C(=O)NC2(C(F)(F)F)NC(=O)N(CCc3ccccc3)C2=O)cc1 (stereo not given)	-32.4%	-5.2%	-30.3%	-1.7%	12.6µM*
CCOc1cc2c(c3c1C(c1ccccc1)N(S(=O)(=O)c1ccc(C)cc1)C3)C(=O)C=CC2=O (stereo not given)	?	8.3%	-30.0%	nt	-30.9%
COc1cccc(Cn2c3ccc(NC(=O)Cc4ccccc4C)cc3c(=O)n2C)c1	-5.6%	2.4%	-76.3%	nt	-3.1%
Cc1cccc(C2=NN(c3ccccc3)[C@@H](C(=O)N3CCOC3=O)[C@@H]2c2ccc(Cl)cc2)c1	50.8%	-1.1%	-9.8%	15.8%	?
CCOC(=O)N1CCN(CC(=O)Nc2sc(CC)cc2C(=O)c2ccc(OC)cc2)CC1	-25.8%	18.5%	-22.0%	-2.5%	5.62µM*
COc1ccccc1C1CC(c2c(-c3ccccc3)c3cc(Cl)ccc3[nH]c2=O)=NN1S(C)(=O)=O (stereo not given)	-23.3%	-6.0%	-11.3%[57.5 µM]	22.5%	10µM*
C/C(=N/Nc1ccc([N+](=O)[O-])cc1)c1ccc(C)cc1C	-27.9%	-13.9%	-31.8%	31.6%	-22.2%
CC1Sc2ccc(C#N)cc2N(Cc2cccc(C(F)(F)F)c2)C1=O (stereo not given)	0.7%	4.5%	-27.7%	nt	-1.1%
CC(C)COc1ccc(CSCCNC(=S)Nc2ccccc2)cc1	4.47µM*	1.8%	-57.3%	12.7%	3.16µM*
CCCn1c(NC(=O)c2ccc(C)cc2)nc2ccccc21	-5.1%	-8.2%	i	-27.9%[11.4 µM]	?
Cc1[nH]c(=S)c(C#N)c(C)c1Cc1ccc(Cl)cc1Cl	0.1%	2.6%	i	3.4%	-9.4%
CC1CCCCN1C(=O)C1CCN(c2nc(-c3ccccc3)nc3c2CCC3)CC1 (stereo not given)	?	-3.3%	?	3.0%	8.91µM*
CCOC(=O)c1c(-c2ccccc2)oc2ccc(NS(=O)(=O)c3cc(C)c(C)cc3C)cc12	8.2%	nt	i	-12.1%	4.47µM*
C[C@]12c3[nH]c4ccc(Cl)cc4c3CCN1C(=O)[C@@H](CC(=O)NCC13CC4CC(CC(C4)C1)C3)C[C@@H]2C(=O)N1CCOCC1	-9.2%	1.9%	-1.7%	20.2%	10µM*
CCCN1CNc2c(c(=O)[nH]c(=S)n2CCC(C)(C)C)C1	nt	nt	nt	-19.7%	nt
CCOC(=O)c1ccc(NC(=S)N(CCCN2CCN(C)CC2)Cc2cccs2)cc1	?	7.5%	-8.3%	7.8%	?
CCCC[C@H]1CCCO[C@@](C(=O)NCc2ccccc2)(C(F)(F)F)C1	nt	nt	nt	1.3%	nt
COC(=O)c1ccc2c(=O)n(CCCCCC(=O)N3CCN(c4cc(Cl)ccc4C)CC3)c(=O)[nH]c2c1	-1.2%	nt	i	30.5%	2.9%
Cc1ccc(C)c(S(=O)(=O)/N=C(/Nc2ccccc2)c2ccccc2)c1	-2.3%	12.1%	-23.6%	-20.4%	10µM*

Screening results (PubChem BioAssay)
